Screening data as filed in PubChem BioAssay.
Hits are enriched below; roughly 0.98% of the tested compounds scored in any of these assays.
C-LANA FP: inhibitors of KSHV LANA C-terminal domain DNA binding. actives 0.078% (n = 340,000). AID 504423. inhibition, % at 9 µM. MBP-C-LANA/FAM-LBS DNA binding, fluorescence polarization;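 active = highest replicate inhibition at or above 60% at 9 µM, even if other replicates fall short; inactive = all replicates below 60% inhibition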;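 also: 0% = neutral control wells and 100% = 4 µM acridine orange control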
EBV gp42 inh: EBV gp42 inhibition; Q1HVG2; Fluorescence polarization binding assay, mP read-out; inhibition, % (tested at 21.74 µM); actives 0.42% (n = 220,000); AID 1085; in the data active = inhibition above about 50%
Keap1-Nrf2 PPI: Keap1-Nrf2 (human) interaction inhibition | Keap1 Kelch-Nrf2 peptide fluorescence polarization, 1536-well | actives 0.15% (n = 340,000) | Q14145 | inhibition, % at 9.4 µM; in the data active = inhibition above about 12%;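 also: human Keap1 Kelch domain with fluorescein labeled Nrf2 9mer peptide probe; 0% = neutral control wells and 100% = peptide positive control; higher means more block of Keap1 binding to Nrf2 peptide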
eLon inh: inhibitors of E. coli Lon protease; P0A9M0; purified E. coli Lon protease, fluorescence polarization; inhibition, % at 7.94 µM; actives 0.42% (n = 360,000); AID 602123; in the data active = inhibition above about 13%, passing the limit was not always enough;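 also: 0% = enzyme with probe and DMSO and 100% = no enzyme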
RTF Ca sens inh: cardiac RTF calcium desensitization; inhibition, % at 7.15 µM; AID 493244; P19429+P45379; actives 0.12% (n = 340,000); IANBD-labeled cardiac RTF, Ca2+ fluorescence;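 active = inhibition above the mean inhibition of all tested compounds plus 3 SD, cut at about 17% in these data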;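 also: assay run at fixed EC70 calcium of 1.6 mM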
cardiac RTF act: cardiac RTF calcium sensitization | IANBD-labeled TnC RTF fluorescence at EC20 calcium; 0% EC20 calcium, 100% full calcium | P19429+P45379 | actives 0.24% (n = 340,000) | activation, % at 7.2 µM | AID 493008;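 active = activation above the mean over all tested compounds plus 3 SD, cut at about 30% in these data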;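 also: rise in fluorescence read as greater calcium sensitivity of cardiac thin filaments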
Starred values were filed as active, the others as inactive.

Results for O=C(NC(c1ccc(F)cc1)c1ccc2ccccc2n1)C1CCN(CCOc2ccc(F)cc2)CC1 (configuration not stated) ?
eLon inh: -4.0

How did CC1CCC/C(=C\Nc2ccc(O)cc2)C1=O (configuration not stated) do in these assays?
C-LANA FP: -2.7; EBV gp42 inh: -21.9; Keap1-Nrf2 PPI: -1.6; eLon inh: 7.6; RTF Ca sens inh: -7.2; cardiac RTF act: 4.6

How did COc1cc(N2CCCC2)c(OC)cc1/C=C(/C#N)c1cccc(F)c1 do in these assays?
C-LANA FP: 0.4; EBV gp42 inh: 107.9*; Keap1-Nrf2 PPI: -10.9; eLon inh: -51.7; RTF Ca sens inh: -37.6; cardiac RTF act: 16.3

What do the screens show for `COCCCN1C(=O)c2ccc(C(=O)Nc3ccccc3OC)cc2C1=O`?
C-LANA FP: 1.3; EBV gp42 inh: -14.2; Keap1-Nrf2 PPI: -3.4; eLon inh: 7.8; RTF Ca sens inh: 0.1; cardiac RTF act: -4.2

How did COc1cccc(OC)c1C(=O)OCC(=O)NCCNC(=O)COC(=O)c1c(OC)cccc1OC do in these assays?
eLon inh: -5.5

What do the screens show for `COc1ccc(OC)c(-c2c3cc(O)c(=O)cc-3oc3cc(O)c(O)cc23)c1`?
C-LANA FP: 166.6*; EBV gp42 inh: 168.4*; Keap1-Nrf2 PPI: active; eLon inh: active; RTF Ca sens inh: inactive; cardiac RTF act: active

What do the screens show for `O=c1cc(-c2ccccc2)nc2c(-c3ccccc3)c(C(F)(F)F)[nH]n12`?
EBV gp42 inh: 59.9*; eLon inh: 5.3

How did Fc1ccc(NCc2cccnc2)cc1F do in these assays?
C-LANA FP: 9.3; EBV gp42 inh: 115.3*; Keap1-Nrf2 PPI: 3.9; eLon inh: 11.1; RTF Ca sens inh: -5.9; cardiac RTF act: 5.3

What do the screens show for `O=Cc1c(NCc2ccccc2Cl)c2ccccc2[nH]c1=O`?
C-LANA FP: 10.3; Keap1-Nrf2 PPI: 3.2; eLon inh: -4.3; RTF Ca sens inh: 4.3; cardiac RTF act: -3.4

How did Cc1ccc(C(=O)N2CCN(c3ccccn3)CC2)cc1 do in these assays?
C-LANA FP: -1.8; EBV gp42 inh: -6.4; Keap1-Nrf2 PPI: 2.7; eLon inh: -9.1; RTF Ca sens inh: 0.3; cardiac RTF act: -1.4

How did CCN1C(=O)/C(=C/C=C2\N(CC)c3cc(S(=O)(=O)N(C)C)ccc3N2c2ccccc2)SC1=S do in these assays?
C-LANA FP: -2.7; EBV gp42 inh: -137.3; Keap1-Nrf2 PPI: -11.9; eLon inh: -259.3; RTF Ca sens inh: -176.3; cardiac RTF act: 166.2*

How did COCCCNC(=O)C[C@@H]1C[C@@]2(C(=O)OC)CCCCC=C2N(Cc2ccc(Cl)cc2Cl)C1=O do in these assays?
eLon inh: 2.5

What do the screens show for `Nc1cc(=O)[nH]c2ncnn12`?
C-LANA FP: -0.2; Keap1-Nrf2 PPI: 3.0; eLon inh: -1.8; RTF Ca sens inh: -15.3; cardiac RTF act: 4.0

Results for CCOc1ccccc1-c1c2cc(O)c(=O)cc-2oc2cc(O)c(O)cc12 ?
C-LANA FP: 157.7*; EBV gp42 inh: 153.3*; Keap1-Nrf2 PPI: active; eLon inh: 175.8*; RTF Ca sens inh: inactive; cardiac RTF act: active

How did COCCNc1ccc([N+](=O)[O-])cc1C(=O)NC1CCCc2ccccc21 (configuration not stated) do in these assays?
C-LANA FP: -1.1; Keap1-Nrf2 PPI: -1.2; eLon inh: 8.4; RTF Ca sens inh: 6.5; cardiac RTF act: -3.1

What do the screens show for `O=Cc1ccc2oc3nc4n(c(=O)c3c(=O)c2c1)CCCS4`?
C-LANA FP: 2.1; EBV gp42 inh: 85.1*; Keap1-Nrf2 PPI: -1.2; eLon inh: -3.0; RTF Ca sens inh: -7.3; cardiac RTF act: -3.7

What do the screens show for `Nc1cc(C(=O)O)c(N)c2c1C(=O)c1ccccc1C2=O`?
C-LANA FP: 43.2; EBV gp42 inh: 119.0*; Keap1-Nrf2 PPI: inconclusive; eLon inh: 50.9*; RTF Ca sens inh: -9.2; cardiac RTF act: 5.3

How did Cc1cccc2nc3ccccc3cc12 do in these assays?
C-LANA FP: -1.4; Keap1-Nrf2 PPI: -3.5; eLon inh: 1.1; RTF Ca sens inh: -8.2; cardiac RTF act: -1.6

Results for O=c1[nH]c(Nc2ccccc2)cc2ccccc12 ?
C-LANA FP: 1.5; EBV gp42 inh: 71.7*; Keap1-Nrf2 PPI: 1.1; eLon inh: -7.1; RTF Ca sens inh: -7.5; cardiac RTF act: -3.9

Results for COc1ccc(CCN(Cc2nc3ccccc3c(=O)[nH]2)C(=O)c2ccco2)cc1OC ?
C-LANA FP: -0.4; EBV gp42 inh: 98.2*; Keap1-Nrf2 PPI: -6.5; eLon inh: -0.2; RTF Ca sens inh: -5.2; cardiac RTF act: -4.8
